Test results: PubChem BioAssay (NCI)
Where “and” joins values, the source holds several entries; their conditions need not be identical. Identical values can stand only once. This is part of a sample that, as a whole, favours compounds with a hit. Of some 83,000 tested, about 20% had one in any assay.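 Percent growth is the endpoint: 0 to 100 indicates growth inhibition (40 means 60% inhibition), 0 means no net growth, and negative values indicate cell death.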 Unmarked numbers belong to inactive results. Calls of active or inactive are those of the source.

What follows are compounds tested on BT-549 breast (assay: NCI-60 one-dose screen, 48 h (100 = growth as untreated, 0 = no growth, -100 = all killed)). Conditions: 10 µM unless noted.
Description: Growth inhibition of the BT-549 human tumor cell line is measured as a screen for anti-cancer activity. Cells are grown in 96 well plates and exposed to the test compound for 48 hours. Compounds are tested at a single concentration, which is 10^-5 M for most compounds. The reported endpoint is percent growth (GI% or GIPRCNT), where numbers from 0 - 100% represent growth inhibition, and numbers from -100% - 0 represent cell death. For example, a value of 40 represents 60% growth inhibition. A value of 0 means no net growth occurred over the course of the experiment. A value of -40 indicates 40% of cells at the beginning of the experiment died by the end of the experiment. A value of -100 means all cells are dead at the end of the experiment.
NCI-60 Human Tumor Cell Lines Screen was performed using the standard one-dose NCI protocol, which is described in more detail at https://dtp.cancer.gov/discovery_development/nci-60/default.htm.
Compounds with GIPRCNT values below 10 were considered active. Activity score was based on GIPRCNT using the following formula: […]
Score is 0 for GIPRCNT values of 100 or above, 50 for GIPRCNT values of 0, and 100 for GIPRCNT values of -100.

`NCCSSC/C=C\CSSCCN` was tested. Which growth did it give?
The growth was 100%.

Which growth does the source give for `CCN(CC)Cc1cc2[nH]c3c4ccc(Cl)cc4ncc3c2cc1OC` here?
The growth was 75.1% and 82.2%.

How did the growth turn out when `Cc1ccc([N+](=O)[O-])cc1Br` was run?
The growth was 110%.

With `C/C(CC(C)C)=N/NC(N)=S` as the compound, how does the growth read?
Its growth is 107%.

With `S=c1ccc2ccccc2[nH]1` as the compound, how does the growth read?
The growth was 100% and 104%.

Which growth does the source give for `COc1cc(NCCCCCCCNC(C)C)c2nccc(C)c2c1` here?
Its growth is 85.7% and 64.2%.

Which growth does the source give for `N#CC1c2ccccc2C=CN1C(=O)c1ccccc1` (stereo not given) here?
Its growth is 115% and 139%.

With `O=[N+]([O-])c1ccc(NC(c2ccccc2)c2ccc3cccnc3c2O)cc1` (stereo not given) as the compound, how does the growth read?
Its growth is 39%.

With `CC1(CO)CCCC1NCCNC1CCCC1(C)CO` (stereo not given) as the compound, how does the growth read?
Its growth is 98.7% and 113%.

For `O=C1C2=C(Nc3cc(Cl)ccc3N2)OC1c1c[nH]c2ccc(COc3ccccc3)cc12` (stereo not given), which growth is on record?
Its growth is 26.7%.

`CC(=O)Oc1ccc(C2(c3ccc(OC(C)=O)cc3)C(=O)Nc3ccccc32)cc1` was tested. Which growth did it give?
Its growth is -33.3% (active) and -8.43% (active).

How did the growth turn out when `CCOC(=O)c1csc(N)n1` was run?
Its growth is 102% and 105%.

`O=C(O)C(Cc1ccc(OS(=O)(=O)Cc2ccccc2)cc1)NS(=O)(=O)Cc1ccccc1` (stereo not given) was tested. Which growth did it give?
Its growth is 104% and 106%.

With `O=c1[nH]c(=O)c2[nH]c(=O)[nH]c2[nH]1` as the compound, how does the growth read?
The growth was 90.8%.

Which growth does the source give for `Clc1ccc(/C=C/c2ccc3ccccc3n2)cc1` here?
The growth was 58.7% and 107% and 94.8%.

How did the growth turn out when `CC(=O)Oc1cc(C(C)C)c(OCCN(C)C)cc1C` was run?
Its growth is 119% and 100%.

With `O=C(O)c1cc(=O)[nH]c(=O)[nH]1` as the compound, how does the growth read?
Its growth is 97.2%.

Which growth does the source give for `ON=C(C1CCCCC1)C1CCCCC1` here?
Its growth is 108%.

With `Nc1ccc2ccc(NS(=O)(=O)N3CCCCC3)cc2c1` as the compound, how does the growth read?
The growth was 29%.

For `COc1ccc(/C=C/C(=O)O)cc1OC`, which growth is on record?
The growth was 107% and 111%.

For `Nc1nc(N)c2cc(S(=O)(=O)c3ccccc3)ccc2n1`, which growth is on record?
The growth was 81.4% and 54.6%.

With `CCN(CC)CCNC(=O)c1ccc(NCN2C(=O)NC(c3ccccc3)(c3ccccc3)C2=O)cc1` as the compound, how does the growth read?
The growth was 107% and 120%.

`Cc1onc(-c2c(F)cccc2Cl)c1-c1ncc(-c2ccc(Cl)cc2)o1` was tested. Which growth did it give?
Its growth is 73.8% and 40.7%.

`CCOC(=O)c1ccncc1` was tested. Which growth did it give?
Its growth is 109%.

With `CCn1c2ccc(N(C)C)cc2c2cc(N(C)C)ccc21` as the compound, how does the growth read?
Its growth is 96.6%.

How did the growth turn out when `CC1CC(O)CC(C)(C)C1.CC1CC(O)CC(C)(C)C1.CC1CC(O)CC(C)(C)C1.CC1CC(O)CC(C)(C)C1.[Ti]` (stereo not given) was run?
Its growth is 111%.

For `CN(C)CC(CN(C)C)C(O)c1ccccc1` (stereo not given), which growth is on record?
Its growth is 101%.

How did the growth turn out when `COc1ccc(CCNC(=S)NN)cc1OC` was run?
Its growth is 118%.

Which growth does the source give for `C/C=C(/C(=O)NC(N)=O)C(C)C` here?
Its growth is 106%.

`OCCS` was tested. Which growth did it give?
Its growth is 134%.

With `O=[N+]([O-])c1cccc2ccc(N/N=C/c3ccccc3O)nc12` as the compound, how does the growth read?
The growth was 68.6% and 103%.

How did the growth turn out when `CCOC(=O)C(N)Cc1cc(I)c(O)c(I)c1` (stereo not given) was run?
Its growth is 109% and 98.5%.

With `CCCCOC1NC(=O)NC(=O)C1(F)C(=O)OCC` (stereo not given) as the compound, how does the growth read?
The growth was 57.3% and 59.5%.

With `C=CCN1C(=O)c2ccccc2C1=O` as the compound, how does the growth read?
The growth was 96.8%.

How did the growth turn out when `O=C(O)C#Cc1ccc(Cl)cc1` was run?
Its growth is 99.9%.

Which growth does the source give for `Cc1ccc(C(=O)c2ccc(C)cc2)cc1` here?
The growth was 92%.

`CCOC(=O)NC(N)=O` was tested. Which growth did it give?
Its growth is 96% and 110%.

For `NC1=NC(c2ccccc2)N=C(Nc2ccccc2)N1` (stereo not given), which growth is on record?
The growth was 74.5% and 83.4%.

With `Nc1ccccc1SC(CC(=O)c1ccccc1)c1cccc([N+](=O)[O-])c1` (stereo not given) as the compound, how does the growth read?
Its growth is 103% and 88.9%.

How did the growth turn out when `CCC/C(=N/NC(N)=O)c1ccco1` was run?
Its growth is 97.4%.
